Sampled rows, rich in hits. Any-hit rate of the full collection: about 3.5%.
mHTT-CaM PPI inh – mutant huntingtin-calmodulin interaction inhibitors – biochemical, AlphaScreen, primary screen; AlphaScreen His-mHTT/GST-CaM binding, luminescence; P42858; 190,000 compounds, 3.6% hits; inhibition, % at 15 µM
Pf apPOL inh – Pf-apPOL inhibitors, biochemical, fluorescence; Recombinant Pf-apPOL, molecular beacon fluorescence, 1.5 h; inhibition, % at 10 µM; 210,000 compounds, 0.25% hits; AID 1794808, 2022
Large screens that a line does not name were inactive. Rule as the data show it: active = inhibition above about 50%; inactive = the rest.

CCN(CC)CCNC(=O)C1CCN(S(=O)(=O)N2CCC3(CC2)OCCO3)CC1	none
CSc1ccccc1C(=O)N1CCN(c2c(C)nn(C3CCS(=O)(=O)C3)c2C)CC1 (stereo not drawn)	none
CC(=O)N1CCC2(CC1)N=C(c1ccc(C)c(C)c1)CC(c1cc(Cl)ccc1O)N2 (stereo not drawn)	mHTT-CaM PPI inh 63
COc1ccc(NC(=O)C2CCN(c3cc(N4CCCC4)ncn3)CC2)cc1Cl	mHTT-CaM PPI inh 54
O=C1C(=O)N(Cc2cccnc2)C(c2ccccc2F)C1=C(O)c1ccc(Cl)cc1 (stereo not drawn)	none
COc1ccccc1-n1nc(C(=O)Nc2nnc(C)s2)c2ccccc2c1=O	none
OC1CCC(NC2Cc3ccccc3C2)CC1 (stereo not drawn)	none
Cc1nc2c(-c3ccc(Cl)cc3)c[nH]n2c(=O)c1Cl	none
COc1cccc(C(=O)N2CCC3(CC2)NC(=O)c2ccc(F)cc2N3C)c1	none
Cc1cc(C)c(S(=O)(=O)NCCC2CCN(C(=O)c3ccc(F)cc3)CC2)cc1C	mHTT-CaM PPI inh 55.5
COc1ccc(CC(=O)N2CCc3cn(C)c4cccc(c34)C2)cc1	mHTT-CaM PPI inh 57.2
Cc1noc(C)c1CCC(=O)N1CC2CC(NC(=O)c3cccs3)C1C2 (stereo not drawn)	none
O=C(NCc1ccccc1F)c1cc2n(n1)C(C(F)(F)F)CC(c1ccco1)N2 (stereo not drawn)	none
COc1ccc(C)cc1NC(=O)c1cn2c(n1)COCC2	none
O=C(c1cccs1)N1CCN(c2cc(N3CCCC3)c(F)cc2[N+](=O)[O-])CC1	none
CCn1c(=O)c(NCc2ccc(Cl)cc2)nc2ccncc21	none
Cc1ccc(C2C3=C(CC(c4ccco4)CC3=O)NC3=C2C(=O)c2ccccc23)cc1 (stereo not drawn)	none
COc1ccc(-c2cc(C(=O)O)c3cc(C)ccc3n2)cc1	none
COc1ccc(C2C(C#N)=C(N)Oc3n[nH]c(-c4ccccn4)c32)c(OC)c1OC (stereo not drawn)	none
COc1cc(NC(=O)CSc2nnc3[nH]c4cc(C)cc(C)c4c3n2)cc(OC)c1OC	none
CN1CCN(Cc2ccc3c(c2)Cc2ccccc2-3)CC1	none
Cc1cccc(-n2nc3c(c2NC(=O)C(C)(C)C)CS(=O)(=O)C3)c1C	none
Nc1ccc(-c2nc3ccc(-c4nc5ccc(N)cc5[nH]4)cc3[nH]2)cc1	mHTT-CaM PPI inh 51
COc1ccc(NC(=O)NC(c2ccccc2)c2ccccc2)cc1OC	mHTT-CaM PPI inh 62
CC(=O)NC(/C=C/c1ccccc1)c1cc([N+](=O)[O-])c2cccnc2c1O (stereo not drawn)	mHTT-CaM PPI inh 100
CC(C)C(=O)NC(c1ccccc1)c1ccc2cccnc2c1O (stereo not drawn)	mHTT-CaM PPI inh 100.0
COc1cc(O)c(C(CCN2CCCCC2)c2ccc3c(c2)OCO3)c(OC)c1 (stereo not drawn)	none
CCN(Cc1ccccc1)S(=O)(=O)c1ccc(F)c(C(=O)Nc2cc(C)ccc2OC)c1	none
COc1ccccc1N1CCN(C(=O)c2cn(-c3ccc(F)cc3F)c(=O)c3ccccc23)CC1	none
Cc1ccc(NC(=O)N2CCC(n3cnc4ccc(C)cc4c3=O)CC2)c(C)c1	none
O=C(Nc1cccc([N+](=O)[O-])c1)c1ccc2nc(N3C(=O)CCC3=O)sc2c1	none
Cc1c(Cc2ccccc2)sc(NC(=O)CCc2ccccc2)c1C(N)=O	mHTT-CaM PPI inh 52
CN(C)CCNC(=O)C1CCN(c2nc3ccccc3o2)CC1	none
C/C(=N\NC(=O)c1cnccn1)c1ccco1	none (no result: Pf apPOL inh)
Cc1nnc(NC(=O)c2ccccc2O)s1	none
O=C(Nc1c2c(nn1-c1ccc(F)cc1)CS(=O)C2)C1CC1 (stereo not drawn)	none
COCCn1cc2c3c(cccc31)CN(C(=O)COc1ccc(F)cc1)CC2	mHTT-CaM PPI inh 56
CC(C)(C)c1cc(C2=C(N3CCOCC3)C(=O)c3ccccc3C2=O)cc(C(C)(C)C)c1O	mHTT-CaM PPI inh 86
Cc1cccc(OCC(=O)N2CCC3(CC2)NC(=O)N(Cc2ccc(F)cc2)C3=O)c1	none
CCCCCCCCCCCCCCCC#CCO	none (no result: mHTT-CaM PPI inh)
Cc1sc(NC(=O)c2nc3ccccc3s2)c(C#N)c1C	none
O=C(NCCOc1ccc2nnc(-c3ccc(F)cc3)n2n1)c1cc(-c2ccco2)[nH]n1	Pf apPOL inh 64
COc1ccc(-c2csc(Nc3cccc(O)c3)n2)cc1	mHTT-CaM PPI inh 89
Cc1ccc(NCCNC(=O)c2c[nH]c3ccccc23)nn1	none
O=S(=O)(Nc1ccc(F)cc1)c1cccn2cnnc12	Pf apPOL inh 62
COCCn1cc2c3c(cccc31)CN(C(=O)CCCc1ccccc1)CC2	mHTT-CaM PPI inh 91
CC1(C)C2CCC1(C)C(OCC(O)CN1CCN(c3cccc(Cl)c3)CC1)C2 (stereo not drawn)	mHTT-CaM PPI inh 99
CCCn1c(C(=O)N2CCOCC2)cc2sc(C)cc21	none
CCOc1ccccc1NC(=O)C(CCS(C)(=O)=O)NC(C)=O (stereo not drawn)	none
O=C(Nc1ccccc1)N1CCc2[nH]cnc2C1c1ccccc1 (stereo not drawn)	none
CC(C)(C)CC(C)(C)c1ccc(OCC(O)CN2CCCC2)cc1 (stereo not drawn)	mHTT-CaM PPI inh 100
CCc1[nH]nc2c1C1(C(C#N)=C(N)O2)c2ccccc2-c2ccccc21	none
CCCc1[nH]nc2c1C1(C(=O)N(CC(=O)O)c3ccccc31)C(C#N)=C(N)O2 (stereo not drawn)	none
CN(Cc1ccccc1)S(=O)(=O)c1ccc2[nH]c3c(c2c1)CCCC3	mHTT-CaM PPI inh 70.6
COc1cc(/C=C2\C(C)=C([N+](=O)[O-])CS2(=O)=O)ccc1O	mHTT-CaM PPI inh 87
COc1ccccc1N1CCN(CC(O)COC2CC3CCC2(C)C3(C)C)CC1 (stereo not drawn)	none
CC(=O)Nc1cccc(N2CC(C(=O)Nc3nc4ccc(Cl)cc4s3)CC2=O)c1 (stereo not drawn)	mHTT-CaM PPI inh 52.5
CN(CC(=O)N1CCCC1)S(=O)(=O)c1ccc2[nH]c3c(c2c1)CCCC3	none
CC(C)C(=O)NC(c1ccc(Cl)cc1Cl)c1ccc2cccnc2c1O (stereo not drawn)	mHTT-CaM PPI inh 96.0
CCNC(=O)N1CCCC(c2cccc(C(=O)NC3CCCCC3)c2)C1 (stereo not drawn)	none
Cc1cccc(N(CC(=O)Nc2ccccc2Cl)S(=O)(=O)c2ccccc2)c1C	none
CC(NC(=O)CC(C(=O)N1CCc2ccccc21)n1ccnc1)C12CC3CC(CC(C3)C1)C2 (stereo not drawn)	mHTT-CaM PPI inh 59
CCn1cc(/C=C2\C(=O)NC(=O)N(c3ccc(F)cc3)C2=O)c2ccccc21	none
Fc1ccc(CN2CCc3nc(Nc4ccc5c(c4)OCO5)ncc3C2)c(F)c1	none
O=[N+]([O-])c1cccc2c1NC(c1ccc(Cl)cc1)C1CC=CC21 (stereo not drawn)	mHTT-CaM PPI inh 86
O=C(CCCc1ccccc1)N1CCCn2nc(-c3cccs3)cc2C1	none
Fc1ccc(C2Oc3ccccc3C3=C2C(c2cccs2)n2ncnc2N3)cc1 (stereo not drawn)	mHTT-CaM PPI inh 61
CCOc1cccc(C(Nc2ccccn2)c2ccc3ccc(C)nc3c2O)c1 (stereo not drawn)	mHTT-CaM PPI inh 59

Screening data deposited in PubChem BioAssay by University of Kansas High Throughput Screening Laboratory.
